PubChem BioAssay (NCATS)
Records with an inconclusive call do not appear. A call without a number means that no potency is given here. Calls of active or inactive are those of the source. Unless noted, calls come from the whole dose curve.

Experiments:
[1] = qHTS for Inhibitors of the Functional Ribonucleoprotein Complex (vRNP) of Lassa (LASV) Arenavirus: Viability assay - alamar blue signal for LASV Primary Screen (AID 1347083; calls by dose curve; tested in HEK293 reporter line; note: nearly all actives have a fitted effect of over 80% in size; note: potency is the fitted concentration of half-maximal effect); details: cell viability, alamar blue fluorescence (LASV minigenome counter-screen); series mostly up to 57.5 µM
[2] = molecular target: Nucleoprotein (Lymphocytic choriomeningitis virus (strain Armstrong)) (UniProt P09992); assay: qHTS for Inhibitors of the Functional Ribonucleoprotein Complex (vRNP) of Lymphocytic Choriomeningitis Arenaviruses (LCMV): LCMV Primary Screen - GLuc reporter signal (AID 1347086); details: LCMV minigenome vRNP cell assay, Gaussia luciferase reporter; series mostly up to 57.5 µM; note: nearly all actives have a fitted effect of over 70% in size; note: potency is the fitted concentration of half-maximal effect
[3] = qHTS for Inhibitors of the Functional Ribonucleoprotein Complex (vRNP) of Lassa (LASV) Arenavirus: LASV Primary Screen - GLuc reporter signal (AID 1347082; calls by dose curve; tested in HEK293 reporter line; note: nearly all actives have a fitted effect of over 60% in size); details: LASV minigenome vRNP, Gaussia luciferase reporter; series mostly up to 57.5 µM
[4] = qHTS for Inhibitors of the Functional Ribonucleoprotein Complex (vRNP) of Lymphocytic Choriomeningitis Arenaviruses (LCMV): Viability assay - alamar blue signal for LCMV Primary Screen (AID 1347085; calls by dose curve; tested in HEK293 reporter line; note: nearly all actives have a fitted effect of over 80% in size); details: alamar blue viability counter-screen, LCMV vRNP screen cells; series mostly up to 57.5 µM

Nucleoprotein (Lymphocytic choriomeningitis virus (strain Armstrong)), sequence (P09992 whole entry, looked up): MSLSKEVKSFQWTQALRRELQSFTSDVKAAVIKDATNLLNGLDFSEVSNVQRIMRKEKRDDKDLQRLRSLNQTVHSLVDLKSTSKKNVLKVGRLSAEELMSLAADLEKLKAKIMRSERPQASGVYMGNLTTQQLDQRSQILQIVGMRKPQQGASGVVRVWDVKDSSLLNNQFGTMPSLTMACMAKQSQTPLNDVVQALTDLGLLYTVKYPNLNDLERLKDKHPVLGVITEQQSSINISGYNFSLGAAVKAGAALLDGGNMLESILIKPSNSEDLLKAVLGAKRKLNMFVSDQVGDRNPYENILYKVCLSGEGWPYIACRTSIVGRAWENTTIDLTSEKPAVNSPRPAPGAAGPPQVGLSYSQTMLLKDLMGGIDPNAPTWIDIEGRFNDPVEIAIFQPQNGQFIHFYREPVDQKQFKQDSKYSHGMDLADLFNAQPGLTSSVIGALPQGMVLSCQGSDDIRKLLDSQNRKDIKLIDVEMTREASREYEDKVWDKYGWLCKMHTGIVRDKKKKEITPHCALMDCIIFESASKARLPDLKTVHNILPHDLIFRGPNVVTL

Row | SMILES | Potency [1] | Potency [2] | Potency [3] | Potency [4]
1 | CC(C)n1nc(-c2cc3cc(O)ccc3[nH]2)c2c(N)ncnc21 | 1.78 µM (active) | 1.78 µM (active) | – | –
2 | COc1cc(O)c(C(=O)c2ccccc2)cc1S(=O)(=O)O | – | inactive | inactive | –
3 | COc1ccc(-c2nc3ccc(C4=NNC(=O)CC4C)cc3[nH]2)cc1 (configuration not stated) | – | inactive | inactive | –
4 | CC[N+](CC)(CC)CCOc1ccc(/C=C/c2ccccc2)cc1 | – | inactive | – | inactive
5 | CCO[C@@H]1O[C@H](C(COCc2ccccc2)OCc2ccccc2)[C@H](OCc2ccccc2)[C@H]1O (some centres not stated) | – | inactive | inactive | inactive
6 | CN1CCN(CCC(=O)N2c3ccccc3Sc3ccc(C(F)(F)F)cc32)CC1 | – | inactive | inactive | –
7 | CCCS(=O)c1ccc2nc(NC(=O)OC)[nH]c2c1 (configuration not stated) | – | inactive | inactive | –
8 | CN1CCC(=C2c3ccccc3CC(=O)c3sccc32)CC1 | – | inactive | inactive | inactive
9 | O=C1[C@H]2CCCC[C@H]2C(=O)N1CCCCN1CCN(c2nsc3ccccc23)CC1 | inactive | inactive | – | inactive
10 | Cc1ccc2nc(N)[nH]c(=O)c2c1Sc1ccncc1 | – | inactive | inactive | –
11 | C#C[C@]1(O)CC[C@H]2[C@@H]3CCc4cc(O)ccc4[C@H]3CC[C@@]21C | – | inactive | inactive | –
12 | O=C1N(c2ccccc2)c2ccccc2C1(Cc1ccncc1)Cc1ccncc1 | – | inactive | inactive | –
